IL1B secr inh: qHTS for Inhibitors of Inflammasome Signaling: IL-1-beta AlphaLISA Primary Screen; activity change, % at 57.5 µM; actives 4.7% (n = 360,000); AID 743279, 2014; THP-1 LPS/ATP IL-1B secretion, AlphaLISA, 16 h; stronger effect = lower value; in the data active = activity change below about -50%; inconclusive = mostly about -30% to -49%
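Secreted IL-1B measured by AlphaLISA bead assay after 16 h compound exposure of THP-1 cells; compounds (final up to 57.5 uM) added 1 h before LPS (250 ng/mL) and ATP (1.25 mM) stimulation; lower signal means less secretion.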
TDP1 cell CPT: qHTS for Inhibitors of human tyrosyl-DNA phosphodiesterase 1 (TDP1): qHTS in cells in presence of CPT. chicken DT40 Tdp1-/-;hTDP1 cells + 20 nM CPT, ATP luminescence, 48 h. Potency, µM (doses to about 46.2 µM), hits mostly inhibitors. actives 12% (n = 420,000). AID 686979, 2013; also: nearly all actives have a fitted effect of over 55% in size
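Chicken DT40 Tdp1-/- cells complemented with human TDP1, 400 cells/well, exposed to compounds plus 20 nM camptothecin for at least 48 h at 37 C; viability read as ATP content by CellTiter-Glo luminescence.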
TGFb inhibitor: qHTS for Inhibitors of TGF-b. Potency, µM (top dose mostly 46.1 µM), usual class: inhibitors. HepG2 CAGA-GFP TGF-b/SMAD3 reporter, GFP fluorescence, 18 h; TGF-beta stimulated, 500 pg/mL final. actives 1.2% (n = 410,000); also: nearly all actives have a fitted effect of over 65% in size
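Smad-responsive CAGA-GFP expression was quantified in HEPG2 cells exposed to compounds and 500 pg/mL final TGF-beta for 18 h at 37 degrees C; unstimulated wells defined full inhibition.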
HepG2 viability: qHTS for Inhibitors of TGF-b: Cytotox Counterscreen | actives 0.76% (n = 410,000) | HepG2 CAGA-GFP viability, ATP luminescence, 18 h | Potency, µM (series often up to 46.1 µM), actives largely listed as cytotoxic | AID 588856, 2011
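HepG2 CAGA-GFP cells (1000/well, DMEM with 1% FBS) received compound, then TGF-beta at 500 pg/mL final, and were incubated 18 hours at 37 degrees C. Viability was read by CellTiter-Glo luminescence. Media-only wells were set as complete cell-killing and DMSO as no toxicity.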
TDP1 block: qHTS Assay for Inhibitors of Tyrosyl-DNA Phosphodiesterase (TDP1) | recombinant TDP1, AlphaScreen DNA substrate cleavage | Potency, µM (top dose mostly 130 µM), most hits filed as inhibitors | actives 0.28% (n = 350,000) | AID 485290, 2010; also: nearly all actives have a fitted effect of over 40% in size
Target sequence (Q9NUW8 whole entry, looked up): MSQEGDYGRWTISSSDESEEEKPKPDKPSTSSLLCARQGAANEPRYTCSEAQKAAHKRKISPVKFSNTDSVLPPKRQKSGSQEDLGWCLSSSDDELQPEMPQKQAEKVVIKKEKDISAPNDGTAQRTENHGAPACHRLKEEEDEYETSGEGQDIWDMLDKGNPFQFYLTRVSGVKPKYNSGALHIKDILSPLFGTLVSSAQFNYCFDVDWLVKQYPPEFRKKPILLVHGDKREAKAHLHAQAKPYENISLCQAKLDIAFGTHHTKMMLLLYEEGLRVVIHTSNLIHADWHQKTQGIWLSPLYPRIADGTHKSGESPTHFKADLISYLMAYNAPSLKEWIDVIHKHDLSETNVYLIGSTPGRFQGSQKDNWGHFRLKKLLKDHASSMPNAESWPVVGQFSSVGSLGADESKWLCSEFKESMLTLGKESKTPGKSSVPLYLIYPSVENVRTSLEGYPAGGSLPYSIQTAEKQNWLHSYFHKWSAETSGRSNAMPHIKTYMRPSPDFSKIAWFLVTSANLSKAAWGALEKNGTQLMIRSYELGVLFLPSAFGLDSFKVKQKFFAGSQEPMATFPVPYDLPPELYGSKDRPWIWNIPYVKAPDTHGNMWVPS
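Compounds were preincubated with Tdp1 (1 nM final) for 15 min at room temperature before substrate (15 nM final) started a 5 min reaction; beads (10 ug/ml final) were then added for 10 min before AlphaScreen detection.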
TDP1 cell noCPT: qHTS for Inhibitors of human tyrosyl-DNA phosphodiesterase 1 (TDP1): qHTS in cells in absence of CPT; DT40 Tdp1-/- hTDP1 cells, no CPT, ATP luminescence, 48 h; Potency, µM (doses to about 46.2 µM), hits mostly inhibitors; actives 15% (n = 420,000); AID 686978, 2013; also: nearly all actives have a fitted effect of over 55% in size
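DT40 Tdp1-/-;hTDP1 cells, no CPT (DMSO vehicle only), 400 cells/well; compounds pin-transferred; ≥48 hr, 37 °C; CellTiter-Glo 30 min RT dark, luminescence read.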
A number is an active result; n = inactive; u = inconclusive; x = no result given; [ ] = dose if it differs, or a comment. Hits are enriched below; roughly 19% of the tested compounds scored in any of these assays. Unless noted, calls follow the shape of the dose curve; as a rule, active = well fitted curve in the direction sought with a large enough effect; inconclusive = small, poorly fitted or top-dose-only effect, or another doubt; inactive = no such curve, though single readings can be large; an effect the other way counts as inactive or inconclusive.

SMILES	IL1B secr inh	TDP1 cell CPT	TGFb inhibitor	HepG2 viability	TDP1 block	TDP1 cell noCPT
COc1cc(/C=C(\C#N)c2nc3ccccc3[nH]2)ccc1Oc1ccc([N+](=O)[O-])cn1	u	12µM	u	n	n	21µM
COc1ccc(NC(=O)c2sc3nc(N4CCOCC4)c4c(c3c2N)CC(C)(C)OC4)c(OC)c1	n	u	n	n	n	n
CCOC(=O)c1ccc(NC(=S)N(CCCN2CCCC(C)C2)Cc2cccs2)cc1 (centres undefined)	-80.6	u	n	n	n	25.9µM
Cc1cccc(C)c1OC(=O)c1ccccc1	n	n	n	n	x	n
Cc1nnsc1C(=O)NC1CCCc2c1cnn2-c1ccc(F)cc1F (centres undefined)	n	6.51µM	n	n	n	5.8µM
O=S(=O)(Nc1cccc2cccnc12)c1ccc(Br)cc1	x	x	x	x	n	x
COc1ccc(S(=O)(=O)N(CC(=O)NCc2ccc(C)cc2)c2ccc(Cl)cc2)cc1	x	n	u	n	x	n
Cc1ccc(Cl)cc1N1CCN(C(=O)c2ccc3c(c2)CCN3S(=O)(=O)c2ccccc2)CC1	x	9.2µM	n	n	n	10µM
CN1C(=O)[C@H]2[C@@H](c3ccc(C(F)(F)F)cc3)N[C@]3(CCCN(Cc4ccc(Br)cc4)C3=O)[C@H]2C1=O	n	14.6µM	n	n	x	16.4µM
Cc1cc(C(=O)NP(=O)(N2CC(C)OC(C)C2)N2CC(C)OC(C)C2)c(C)n1C1CC1 (centres undefined)	n	n	n	n	n	n
CCCCCCCCCC[n+]1cccc2cc(Br)ccc21	x	0.63µM	u	n	x	1.3µM
Cc1[nH]nc(Nc2ccccc2)c1[N+](=O)[O-]	n	n	n	n	n	n
CCOC(=O)c1ccccc1NC(=O)c1cc2c(s1)-c1ccccc1SC2	x	u	n	n	n	u
COc1cccc(-c2nnc(SCc3ccc(C#N)cc3)n2Cc2ccco2)c1	u	u	n	n	n	23.1µM
Cc1cc2c(cc1S(=O)(=O)N(C)C1CCCCC1)OCC(=O)N2	n	u	n	n	x	23µM
COc1cc(F)c(S(=O)(=O)N2CCN(S(=O)(=O)c3ccc(NC(C)=O)cc3)CC2)c(F)c1	x	x	x	x	n	x
O=C(Cc1ccc(S(=O)(=O)N2CCOCC2)s1)N1CCN(S(=O)(=O)c2cccc(Cl)c2)CC1	n	16µM	n	n	n	16µM
Fc1cc(F)cc(NC(=S)N2CCC(c3ccccc3)C2)c1 (centres undefined)	n	n	n	n	n	n
CCC12CC1(C(=O)OC)C(=O)N1CCc3c([nH]c4ccccc34)C12 (centres undefined)	-59	n	n	n	x	n
CCN(CC)c1ccc(C(=O)NNC(=O)CCl)cc1	u	16µM	n	n	n	u
CCOC(=O)Cc1ccc(Nc2nc(NC)nc3ccsc23)cc1	n	21µM	n	n	x	18µM
O=c1c2oc3ccccc3c2ncn1Cc1ccc(Cl)cc1	n	n	n	n	n	n
Cc1ccc(NC(=O)c2c(NC(=O)c3ccccc3)sc3c2CCC3)cc1	x	n	n	n	n[2.28 µM]	n
CCOc1ccc(NC(=O)[C@H](Cc2ccccc2)N2Cc3ccccc3C2=O)cc1	x	n	n	n	n	n
CC(=O)Nc1ccc(S(=O)(=O)N2CCC(n3c(C(F)(F)F)nc4cccnc43)CC2)cc1	x	u	n	n	n	u
SMILES	IL1B secr inh	TDP1 cell CPT	TGFb inhibitor	HepG2 viability	TDP1 block	TDP1 cell noCPT
COC(=O)[C@@]1(Cc2ccc(F)cc2)[C@H]2c3cc(C(=O)N4CCCC4)n(C)c3C[C@H]2CN1C(=O)c1ccccc1	-54	23µM	x	x	x	16µM
COc1cc(NC(=O)c2cnc(N)s2)cc(C(=O)Nc2cccc(C(F)(F)F)c2)c1	n	u	u	n	n	18.4µM
COc1cc(/C=C/C(=O)N2CCCN(C(=O)/C=C/c3cc(OC)c(OC)c(OC)c3)CC2)cc(OC)c1OC	n	n	n	n	n	u
CC(C)Cc1nnc(NC(=O)c2ccc(S(=O)(=O)N3CCCC3)cc2)s1	n	n	n	n	n	n
CC1(C)C(=O)C2(CCCC2)C(=O)OC1c1ccco1 (centres undefined)	n	n	n	n	n	n
CCN(CC)C(=O)c1sc(NC(=O)C2c3ccccc3Oc3ccccc32)c(C(=O)OC(C)C)c1C	x	u	n	n	n	0.12µM
CCn1cc(CN2CCc3c([nH]c4ccccc34)C2c2cccc(O)c2)c(C)n1 (centres undefined)	n	n	n	n	n	u
O=C1C(Cl)=C(NCCN2CCCCC2)C(=O)c2ccccc21	-101	4.1µM	1.6µM	n	n	u
COc1ccc(NS(=O)(=O)c2ccc3c(c2)CCC(=O)N3)cc1O	n	u	n	n	n	n
COc1cc(NC(=O)CCN2CCN(c3ccccc3F)CC2)cc(OC)c1	u	29.1µM	n	n	n	n
Cc1ccc(F)cc1NC(=S)NCCc1ccccc1	n	u	u	n	n	25.9µM
Cc1cccc(Cn2c(SCc3ccc(C(=O)NCc4cccs4)cc3)nc3cccnc32)c1	x	u	n	n	n	15µM
Nc1ccc(Nc2ccccc2)c(S(=O)(=O)O)c1	n	n	n	n	56.2µM	n
Cc1ccc(S(=O)(=O)c2nnn3c2nc(NCc2ccc4c(c2)OCO4)c2sccc23)cc1	x	u	n	n	n	13µM
CC1=NN(C(=O)c2ccc(Cn3nc(C)c([N+](=O)[O-])c3C)o2)C(O)(C(F)(F)F)C1 (centres undefined)	n	n	n	n	n	u
Cc1ccc(NC(=O)CSc2nc3ccc(NC(=O)c4cccc(Cl)c4)cc3s2)c(C)c1	x	u	n	n	n	u
CCOc1ccccc1Nc1cc(C)nc2ccc(C)cc12	-96.0	u	u	n	x	20.6µM
COc1cccc(-c2csc(N3CCN(C(=O)C4CCCCC4)CC3)n2)c1	-73	u	u	n	n	u
CC1CCc2sc(C(=O)Nc3ccc(C(N)=O)cc3)cc2C1 (centres undefined)	-70	n	n	n	n	n
CCOc1ccc(-c2cc3nc(C4CCN(C(=O)OC(C)(C)C)CC4)c(C(=O)Nc4c(C)cccc4C)cn3n2)cc1	x	15µM	n	n	n	13µM
